Neddyl block = inhibitors of human cullin neddylation; P61081+Q13564; TR-FRET cullin neddylation, biochemical; inhibition, % at 25 µM; 360,000 compounds, 0.58% hits; AID 651699; in the data active = inhibition above about 36%
PKA-R1A act = PKA-R1A complex activation; P00514+P68181; PKA-R1A dissociation, Cy5-IP20 fluorescence polarization; scaled: DMSO 0%, 113 µM cGMP 100%; activation, % at 11.4 µM; 340,000 compounds, 0.083% hits; AID 504707;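 active = percent activation above the mean of all tested compounds plus 3 SD, cut at about 19% in these data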;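 also: higher means more PKAc released from R1A so a rise in polarization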
PKA-R2B activ = activates the human PKA-R2B holoenzyme complex | PKA-R2B holoenzyme dissociation, Cy5-IP20 fluorescence polarization; R2B truncated from residue 108, S112A mutant; 0% DMSO only, 100% 113 µM cGMP | activation, % at 11.4 µM | 340,000 compounds, 0.079% hits | P22694+P31323;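 active = activation above a cutoff set at the mean over all compounds plus 3 SD, cut at about 18% in these data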;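 also: higher means more holoenzyme dissociation and a rise in polarization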
Target sequence (P31323 whole entry, looked up, other chains not shown, the tested form may be a part): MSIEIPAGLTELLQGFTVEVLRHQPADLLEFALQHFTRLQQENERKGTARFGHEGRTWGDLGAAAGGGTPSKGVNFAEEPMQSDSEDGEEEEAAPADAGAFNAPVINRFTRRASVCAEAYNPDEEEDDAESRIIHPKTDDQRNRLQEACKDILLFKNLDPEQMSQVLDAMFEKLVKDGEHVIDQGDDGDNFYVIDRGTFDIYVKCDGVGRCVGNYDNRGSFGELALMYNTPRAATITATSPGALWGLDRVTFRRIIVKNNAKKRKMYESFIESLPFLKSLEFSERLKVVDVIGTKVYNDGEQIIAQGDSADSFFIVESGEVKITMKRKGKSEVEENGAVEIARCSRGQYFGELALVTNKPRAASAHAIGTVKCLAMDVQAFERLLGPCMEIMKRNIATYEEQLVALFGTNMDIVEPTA
Rpn11 block = blocks the human proteasome subunit Rpn11 | calls only at 20 µM | human 26S proteasome, Ub4-pepOG fluorescence polarization; 20S core pre-blocked with epoxomicin | 360,000 compounds, 0.59% hits | O00487;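 active = inhibition at 20 µM, scaled to each plate's controls, above about 33%, limit read from the data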
R2B FP artifact = fluorescence polarization artifact in PKA-R2B activator counter-screen. activation, % at 11.4 µM. 270 compounds, 6% hits. shares compounds with PKA-R2B activ. AID 504796. FP artifact counterscreen; in the data active = activation above about 20%;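 also: Cy5 labelled IP20 peptide probe with compound but no PKA protein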
PKA-R2B act conf = PKA-R2B complex activation, confirmation; shares compounds with PKA-R2B activ; fluorescence polarization; activation, % at 11.4 µM; 270 compounds, 9% hits; in the data active = activation above about 19%
Target sequence (P31323 whole entry, looked up): as the sequence (P31323 whole entry, looked up, other chains not shown, the tested form may be a part) above
R1A FP artifact = fluorescence polarization artifact in PKA-R1A activator counter-screen | 280 compounds, 7% hits | Cy5-IP20 peptide alone, fluorescence polarization artifact counterscreen | activation, % at 11.4 µM | AID 504799 | shares compounds with PKA-R1A act;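 active = mean activation over triplicate runs exceeds the adjusted cutoff derived for the parent primary screen, cut at about 19% in these data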;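 also: no PKA protein present so any polarization rise reflects compound interference; 0% = tracer peptide mix alone and 100% = mix with added PKA catalytic subunit; higher means stronger polarization artifact and likely false positive in parent screen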
PKA-R1A confirm = PKA-R1A complex activation, confirmation. activation, % at 11.4 µM. 280 compounds, 9% hits. Cy5-IP20 fluorescence polarization, PKA-R1A holoenzyme dissociation. shares compounds with PKA-R1A act;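 active = mean activation over replicate wells exceeds the adjusted hit threshold taken from the earlier primary screen, cut at about 20% in these data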;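 also: 0% = holoenzyme mix with DMSO only and 100% = cGMP-activated control wells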
Rpn11 confirm = Rpn11 inhibition confirmation, single concentration; inhibition, % at 20 µM; 1,900 compounds, 29% hits; purified human 26S proteasome, Ub4-pepOG fluorescence polarization; proteasome pretreated with epoxomicin; AID 602318; shares compounds with Rpn11 block
MMP-2 counter = blocks human MMP-2, flagging nonselective RPN11 hits; shares compounds with Rpn11 block; recombinant MMP-2, FRET peptide cleavage fluorescence; inhibition, % at 20 µM; 1,900 compounds, 4% hits; AID 602330;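 also: human MMP-2 activated beforehand with APMA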
Thrombin FP = blocks bovine thrombin, flagging nonselective RPN11 hits; shares compounds with Rpn11 block; bovine thrombin cleavage of Ub4-pepOG, fluorescence polarization; inhibition, % at 20 µM; 1,900 compounds, 13% hits; AID 602333;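 active = mean inhibition at least 40% at 20 µM, or signal 3 deviations below plate average, so some actives read negative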;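 also: plate controls were thrombin with DMSO for no effect and buffer wells lacking thrombin for full effect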
* hit, by the source's call; i = inactive; nt = no result given; + = active, no number; ! = not confirmed by another sample. An excerpt weighted towards active compounds, which were near 1.3% of everything screened. Rule as the data show it, unless noted: active = inhibition above about 40%; inactive = the rest.

SMILES	Neddyl block	PKA-R1A act	PKA-R2B activ	Rpn11 block	others
CCN(CC)c1ccc(N=Cc2c(O)n(-c3cc(OC)ccc3OC)c(=O)[nH]c2=O)cc1	-20.1	-17.2	-8.6	+	Rpn11 confirm=46.5*;MMP-2 counter=-8.6;Thrombin FP=41.8*
COc1ccc(N2C(=O)/C(=C/c3ccc(C)o3)C(=O)NC2=S)cc1	-11.6	-0.8	3.3	+	Rpn11 confirm=61.1*;MMP-2 counter=55.7*;Thrombin FP=62.7*
Cc1cccc(N2C(=O)NC(=O)/C(=C\C=C\c3ccco3)C2=O)c1	6.8	5.0	-3.1	i
O=C1NC(=O)N(c2ccc(Cl)cc2)C(=O)/C1=C\c1ccc(Sc2nc3ccccc3[nH]2)o1	-5.9	-10.7	1.7	+	Rpn11 confirm=73.5*;MMP-2 counter=15.2;Thrombin FP=48.7*
Cn1cc[n+](C)c1P(=S)(c1ccccc1)c1ccccc1	3.5	-15.5	4.5	i
COc1ccc(OC)c(-n2c(O)c(C=Nc3c(C)n(C)n(-c4ccccc4)c3=O)c(=O)[nH]c2=S)c1	-12.9	nt	nt	+	Rpn11 confirm=40.7*;MMP-2 counter=3.8;Thrombin FP=15.7
O=C1NC(=O)N(Cc2ccco2)C(=O)/C1=C/C=C/c1ccco1	11.4	4.5	3.5	+
Cc1ccc(/C=C2\C(=O)NC(=S)N(c3cccc(F)c3)C2=O)o1	-4.4	1.1	5.6	nt
COc1ccccc1-n1c(O)c(/C=C2\C=Nc3ccccc32)c(=O)[nH]c1=O	-8.0	-12.7	3.8	+	Rpn11 confirm=5.5;MMP-2 counter=1.3;Thrombin FP=0.1
CN1C(=O)/C(=C/C=C/c2ccco2)C(=O)NC1=S	5.5	-10.7	5.7	+
O=C1NC(=S)N(c2ccc(F)cc2)C(=O)/C1=C\c1ccoc1	9.4	0.7	6.7	+
COc1ccc(OC)c(-n2c(O)c(/C=C3\C=Nc4ccccc43)c(=O)[nH]c2=O)c1	8.8	7.6	-4.3	i
COC(=O)C1=C(c2c(C)noc2C)C[C@@H]2CC[C@H]1N2C(=O)NC(C)C	0.2	4.2	-4.7	i
Cc1cccc(N2C(=O)/C(=C/c3ccc(CN(CCC#N)S(C)(=O)=O)o3)C(=O)NC2=S)c1	2.7	-9.7	-7.2	+	Rpn11 confirm=73.0*;MMP-2 counter=46.0*;Thrombin FP=125.3*
NC(N)=N/N=C/c1ccc(N(c2ccccc2)c2ccccc2)cc1	38.4	-0.6	0.5	+	Rpn11 confirm=71.1*;MMP-2 counter=-8.3;Thrombin FP=0.2
CCc1ccc(N2C(=O)NC(=O)/C(=C\c3cccn3CCOc3ccc(C(C)C)cc3)C2=O)cc1	14.8	-6.5	3.6	+	Rpn11 confirm=-16.0;MMP-2 counter=-63.5;Thrombin FP=-9.3
C#CC[N+]1(C)[C@@H]2CC[C@H]1CC(OC(=O)C(CO)c1ccccc1)C2 (stereo partly specified)	8.7	-7.4	-1.3	i
Cc1cc(C=C2C(=O)N(C)C(=S)N(C)C2=O)c(C)n1C1CCCCC1	-17.6	4.5	0.9	+	Rpn11 confirm=-2.1;MMP-2 counter=-27.1;Thrombin FP=14.3
c1ccc(-c2ccc(CN3Cc4ccccc4-n4nncc4C3)cc2)cc1	-4.5	-11.2	-11.6	i
Cc1cc(N2CCCC2)ccc1C=C(C#N)C#N	-74.4	-15.5	-4.8	i
C#CCNc1ccncc1S(=O)(=O)NC(=O)NC(C)C	4.6	9.6	20.4*	i	R2B FP artifact=1.6;PKA-R2B act conf=2.4
Cc1c(P(=S)(c2ccccc2)c2ccccc2)[n+]2ccccc2n1C	36.6	-2.7	0.2	+!	Rpn11 confirm=77.8*;MMP-2 counter=-248.9;Thrombin FP=13.1
CCCCC(=O)N/N=C/c1c(O)n(Cc2ccc(F)cc2)c(=O)[nH]c1=O	-1.8	-7.9	-5.0	+	Rpn11 confirm=32.4;MMP-2 counter=-36.6;Thrombin FP=-0.9
C/C=C1/C[C@@H](C)[C@](O)(CO)C(=O)OCC2=CCN3CC[C@@H](OC1=O)[C@@H]23	-3.8	-10.9	-3.1	i
Cc1ccc(N2C(=O)NC(=O)/C(=C\C=C\c3ccco3)C2=O)cc1	-3.0	8.2	9.2	i
SMILES	Neddyl block	PKA-R1A act	PKA-R2B activ	Rpn11 block	others
C[C@H](CO)N1C[C@H](C)[C@@H](CN(C)C(=O)Oc2ccc3ccccc3c2)OCc2cnnn2CCCC1=O	-3.7	2.4	3.4	i
CCN(CC)CCOC(=O)c1ccc(N=Cc2c(O)[nH]c(=O)[nH]c2=O)cc1	-11.6	-1.2	-7.4	+	Rpn11 confirm=104.3*;MMP-2 counter=-6.0;Thrombin FP=73.5*
COC1C(O)C(C)OC(OC2C(Oc3cccc4c(O)c5c(=O)oc6ccc(C)c7c(=O)oc(c34)c5c67)OC(C)C(O)C2O)C1O (stereo unspecified)	40.5*	-0.8	3.4	i
Cc1ccsc1/C=C1\C(=O)NC(=S)N(C)C1=O	-2.0	-1.6	-8.2	i
COC1C(O)C(C)OC(OC2CCC3(C)C(CCC4C3C(O)CC3(C)C(C5=CC(=O)OC5)CCC43O)C2)C1O (stereo unspecified)	-5.5	15.4	-1.7	i
CCOC(=O)c1ccccc1NC(=O)c1c(O)[nH]c(=S)[nH]c1=O	-0.7	18.8*	1.4	i	R1A FP artifact=0.9;PKA-R1A confirm=1.4
Cc1ccccc1NP(=O)(Oc1ccccc1F)Oc1ccccc1F	0.4	-4.4	-7.4	i
O=C(N/N=C/c1c(O)n(Cc2ccc(F)cc2)c(=O)[nH]c1=O)c1ccccc1	nt	-3.8	-2.2	i
Cc1ccc(N2C(=O)NC(=O)/C(=C\C=C\c3ccco3)C2=O)cc1C	5.1	0.4	-2.9	i
O=C(O)c1ccc(-[n+]2c(-c3ccccc3)cc(-c3ccccc3)cc2-c2ccccc2)cc1	-13.9	-2.6	-6.3	i
C=CCn1c(O)c(/C=C2\C=Nc3ccccc32)c(=O)[nH]c1=O	0.8	nt	nt	+	Rpn11 confirm=14.5;MMP-2 counter=-4.8;Thrombin FP=9.8
N=Cc1c(O)n(-c2ccccc2)c(=O)n(-c2ccccc2)c1=O	1.8	-1.1	-4.2	i
COC(=O)C1=C(c2c(C)noc2C)C[C@@H]2CC[C@H]1N2C(=O)N1CCCC1	-7.3	20.1*	-6.6	i	R1A FP artifact=3.0;PKA-R1A confirm=2.7

Screening data deposited in PubChem BioAssay by several laboratories.
